Test results reported in PubChem BioAssay (NCI).
About 83,000 compounds went through this panel and 20% of them were active in at least one assay; those are over-represented in the sample as a whole.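 Compound tested at a single concentration for 48 hours in 96-well plates; a percent growth value below 10 was scored as active.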 Unmarked numbers belong to inactive results. Activity calls are given as the source filed them.

Tested on: HL-60(TB) leukemia
Assay: NCI-60 one-dose screen, 48 h (100 = growth as untreated, 0 = no growth, -100 = all killed)
Conditions: 10 µM unless noted

SMILES | growth
O=C1/C(=C/C=C/c2ccco2)SC(=S)N1C1CCCCC1 | 69.4%
O=C(CCCCCCNC(=O)C(O)(O)C(F)(F)F)Nc1ncc(-c2ccccc2)s1 | 11.2%
O=C(Cn1cc(-c2ccccc2)nn1)Nc1nc(-c2ccc(Cl)cc2)cs1 | 89.7%
O=S(=O)(NC1c2ccccc2C[C@H]1O)c1ccc(Cl)cc1Cl (stereo not given in full) | 98.1%
O=S(=O)(Nc1ccc(I)c(Cl)c1)c1ccc(-c2cnc(C3CC3)o2)cc1 | -1.6% (active)
NC(=O)N1N=C(c2cc3ccccc3oc2=O)CC1c1cn(-c2ccccc2)nc1-c1ccc(Cl)cc1 (stereo not given) | 47%
CCN(CC)CCCC(C)NCC(=O)NC(c1ccc2c(c1)OCO2)c1cc(Cl)c2cccnc2c1O (stereo not given) | 7.29% (active)
COc1cc(/C=C/C(=O)c2ccc(C)cc2)ccc1Oc1nc(NCCO)nc(N2CCOCC2)n1 | -26.7% (active)
CCOC(=O)c1c(NC(=O)c2ccc(C(F)(F)F)cc2)sc2c3c(ccc12)OCN(C)C3 | -27.6% (active)
C=C(C)[C@@H]1CC[C@]2(COC)CC[C@]3(C)[C@H](CC[C@@H]4[C@@]5(C)CCCNC(C)(C)[C@@H]5CC[C@]43C)[C@@H]12 | -69.2% (active)
C#CCOc1cccc(/C(N)=N/C(N)=N/c2nc3ccccc3s2)c1 | 88.8%
COc1ccc(Cn2cc3c(c2-c2cc(OC)c(OC)c(OC)c2)CCc2c(CN4CCOCC4)noc2-3)cc1 | 1.3% (active)
O=C1CC2(CCOCC2)Oc2ncccc21 | 13.3%
Cc1nc2ncc(-c3ccc4ncnc(NCc5ccccc5)c4c3)cc2[nH]1 | 109%
COc1cc(-c2nn(C(C)(C)C)cc2-c2ccnc(NCCCNS(=O)(=O)c3ccc(Cl)cc3)n2)ccc1Cl | 64.9%
Cn1nc(Nc2ccccc2)c(C(=O)NN)c1N | 105%
Cn1cc(-c2nc(N)nnc2-c2c[nH]c3ccccc23)c2cc(Br)ccc21 | -0.377% (active)
CS(=O)(=O)Nc1cc(-c2ccc3ncc(C#N)c(NCc4ccccc4O)c3c2)cnc1Cl | 12.4%
Cc1ccc(/C=N/Nc2nc(Nc3ccccc3)nc(Nc3ccc(S(N)(=O)=O)cc3)n2)cc1 | 75.2%
CCOC(=O)c1c(Nc2ccccc2)nn2c(-c3cccs3)ccnc12 | 74.9%

SMILES | growth
CCC/C=C/C=C/C(=O)N[C@@H](Cc1cc(F)cc(F)c1)C(=O)N[C@@H]1C(=O)N2CCC[C@H]2C(=O)N2CCCC[C@H]2C(=O)N[C@@H](C)C(=O)N2C[C@H](C)C[C@H]2C(=O)O[C@H]1C | 3.76% (active)
Cn1ccnc1C(=O)/C=C/c1ccc(NC(=O)Nc2ccccc2)cc1 | -16.5% (active)
COc1ccc(/C(=N\N=C(N)N)c2ccc(Cl)cc2)cc1OC | 44.9%
COc1cc(-c2ccc3ncnc(NC(C)c4ccccc4)c3c2)cnc1OC (stereo not given) | 43.2%
CC1=C(C)C(=O)C(Nc2cccc(C)c2)=C(Br)C1=O | 37%
Cc1ccc(C(=O)Nc2ccc(CNCCN3CCOCC3)c(C(F)(F)F)c2)cc1C#Cc1cnc2cccnn12 | -21.3% (active)
CCCCCCNC(=O)Oc1ccc(/C(=C(/C)c2ccccc2)c2ccc(OCCN(C)C)cc2)cc1 | 23.2%
Cc1cc(-c2ccc(Cl)cc2)n(Cc2nnc(SCC(=O)Nc3ccc(S(N)(=O)=O)cc3)n2C2CCCCC2)n1 | 116%
[Cl][Ru].c1ccc(-c2cccc(-c3ccccn3)n2)nc1.c1ccc(-c2ccnc3c2ccc2c(-c4ccccc4)ccnc23)cc1 | -10.5% (active)
CCN(CC)S(=O)(=O)c1ccc(-c2nc(C(Cl)Cl)nc3cc(-c4ccc(F)cc4)nn23)cc1 | 4.64% (active)
CCCCCCNC(=O)Oc1ccc(/C(=C(/C)c2ccc(OC)cc2)c2ccc(OCCN3CCCC3)cc2)cc1 | 50.7%
CCCc1cc2cc(-n3nc(CC)c4c3CC(C)(C)CC4=O)cc(NC3CCC(O)CC3)c2c(=O)[nH]1 (stereo not given) | -2.33% (active)
COc1ccc(C2c3[nH]c4ccc(Cl)cc4c3CCN2c2oc(CO)nc2C#N)cc1 (stereo not given) | 29.4%
COc1cc(OC)c(C2SCC(=O)N2Nc2ncnc3ccccc23)cc1OC (stereo not given) | 103%
Cc1ccc(Nc2nc(SC(C)C)nc(-c3ccccc3)c2C#N)cc1 | 118%
Clc1cccc(/C=N/Nc2nc(N/N=C/c3cccc(Cl)c3)nc(N3CCOCC3)n2)c1 | -9.74% (active)
O=[N+]([O-])c1ccc(-c2nnc(SCc3ccc(O)c4ncccc34)o2)cc1 | 13.7%
COc1ccc(/C=N/Nc2nc(Nc3ccccc3)nc(Nc3ccc(S(N)(=O)=O)cc3)n2)cc1 | 83.8%
Nc1nc(N)c2c(n1)NC(c1ccc(F)cc1)CC(c1ccc(Nc3nc(NCCO)nc(Nc4ccc(Cl)cc4)n3)cc1)=N2 (stereo not given) | -11.4% (active)
CC1(C)[C@@H](O)CC[C@]2(C)[C@H]3CC[C@@H]4[C@H]5[C@H](C(=O)/C=C\c6ccccn6)CC[C@]5(O)CC[C@@]4(C)[C@]3(C)CC[C@@H]12 | -24.5% (active)
